TSHR antag: antagonists of human thyroid stimulating hormone receptor; P16473; TSHR-expressing cells, TSH-stimulated cAMP HTRF, 2 h; stronger effect = lower value; 330,000 compounds, 0.2% hits; activity change, negative = inhibition, % at 11.5 µM;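 active means activity change below a set negative limit, meaning inhibition stronger than a set level, cut at about -70% in these data; inconclusive means activity change between two set negative limits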
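TSHR-expressing cells, 200/well, pre-treated with compound, then stimulated with EC80 TSH (4nM final) for 2 hours at 37 deg C. cAMP measured by competitive HTRF: anti-cAMP cryptate antibody in lysis buffer plus cAMP-d2, read after 30 minutes at room temperature.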
ELG1 DNA repair: blocks ELG1-dependent DNA repair in HEK293T cells; 330,000 compounds, 2.3% hits; Potency, µM (titrated, usually from 46.1 µM), for the others: top-dose activity change, negative = inhibition, actives largely listed as inhibitors; AID 504467; HEK293T ELG1-luciferase reporter, luminescence, 16 h; DNA damage induced by 5-fluorouridine; further: potency means the concentration at half of the fitted maximal effect; nearly all actives have a fitted effect of over 55% in size
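Overnight (16 hr) co-exposure of 2,000 cells/well to 5-fluorouridine and compound at 37 °C preceded detection. Luciferase was quantified via ONE-Glo luminescence; loss of signal denotes inhibition.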
Coupling enz: coupling enzyme interference in Giardia aldolase counter-screen. coupling enzyme system counterscreen, AmpLite Red fluorescence. activity change, negative = inhibition, % at 58.2 µM, hits read low. 290,000 compounds, 0.67% hits; in the data active means activity change below about -30%
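Counterscreen lacking aldolase: glyceraldehyde-3-phosphate coupling-enzyme reagent preincubated 10 min at RT with compound (at 57.5 uM final), then substrate/coupling system with AmpLite Red added; fluorescence read at 525/598 nm after 20 min RT.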
VP16 counter: Gal4-VP16 reporter inhibition counter-screen. Drosophila S2 Gal4-VP16 UAS-luciferase, luminescence, 20 h. Potency, µM (series often up to 53.6 µM), for inactives: at the top dose activity, negative = inhibition, most hits filed as inhibitors. 310,000 compounds, 3.5% hits. AID 2546;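 further: Gal4-VP16 expression switched on by copper sulfate through the metallothionein promoter; potency means the concentration at half of the fitted maximal effect; nearly all actives have a fitted effect of over 50% in size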
RORg inh: inhibitors of mouse ROR gamma transcriptional activity; P51450; Drosophila S2 Gal4-RORgamma UAS-luciferase reporter, 20 h; Potency, µM (highest dose often 53.6 µM), for the others: at the highest dose activity change, negative = inhibition, actives largely listed as inhibitors; 310,000 compounds, 5.4% hits; AID 2551; further: potency means the concentration at half of the fitted maximal effect; nearly all actives have a fitted effect of over 60% in size
Target sequence (P51450 whole entry, looked up, the tested form may be a part): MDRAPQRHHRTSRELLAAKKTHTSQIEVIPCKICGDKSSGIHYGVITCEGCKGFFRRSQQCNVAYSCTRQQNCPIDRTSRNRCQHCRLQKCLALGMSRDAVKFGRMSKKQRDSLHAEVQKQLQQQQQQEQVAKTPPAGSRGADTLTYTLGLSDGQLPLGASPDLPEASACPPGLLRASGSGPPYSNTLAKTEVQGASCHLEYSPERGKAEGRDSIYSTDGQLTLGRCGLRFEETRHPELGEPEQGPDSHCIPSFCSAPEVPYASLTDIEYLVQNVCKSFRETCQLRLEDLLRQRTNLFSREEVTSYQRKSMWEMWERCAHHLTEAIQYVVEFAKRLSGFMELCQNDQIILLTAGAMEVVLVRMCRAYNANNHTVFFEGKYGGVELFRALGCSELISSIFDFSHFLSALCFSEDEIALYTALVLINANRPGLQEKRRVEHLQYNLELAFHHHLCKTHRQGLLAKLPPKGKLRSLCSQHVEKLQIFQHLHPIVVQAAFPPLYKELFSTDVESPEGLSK
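ROR gamma transcriptional activity was tracked as Gal4-UAS luciferase output in stably transfected Drosophila Schneider cells, with compound added 1 hr before 700 uM copper sulfate induction and a 20 hr ambient-temperature incubation.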
* hit, by the source's call; ? = inconclusive; . = not tested or not shown; [ ] = dose if it differs, or a comment. A selection: hits, their analogues and other compounds. The true share with any hit is near 8%. Unless noted, the call rests on the fitted dose curve; in most records, active means well fitted curve in the direction sought with a large enough effect; inconclusive means small, poorly fitted or top-dose-only effect, or another doubt; inactive means no such curve, though single readings can be large; an effect the other way counts as inactive or inconclusive. On the % scale 0 is the no-effect control and ±100 the full control effect.

SMILES | TSHR antag | ELG1 DNA repair | Coupling enz | VP16 counter | RORg inh
c1ccc(-c2nc3cc4ccccc4cc3[nH]2)nc1 | -6 | ? | -13 | 3.2µM* | 2.8µM*
S=c1[nH]nc(-c2ccncc2)n1/N=C/C(Cl)=C\c1ccccc1 | -5 | ? | 4 | ? | ?
CC(/C=C/C=C/c1ccccc1)=N/NC(=O)c1ccc2c(c1)OCCO2 | 9 | 29% | 2 | 8% | -19%
O=C(c1cc(-c2ccc(Cl)cc2Cl)on1)N1CCCC1 | -13 | ? | 0 | 10µM* | 8.9µM*
CCc1ccc(C(=O)OCC(=O)c2c(N)n(CC(C)C)c(=O)n(C)c2=O)cc1 | -10 | 8.2µM* | -1 | -23% | 21%
CC(=O)Nc1cccc(C(=O)/C=C/c2ccc(F)cc2)c1 | 11 | ? | -5 | ? | 13µM*
CC(C)(C)NC(=O)NC(=O)COC(=O)C1CCN(S(=O)(=O)c2cccs2)CC1 | -20 | -3% | . | . | .
COc1cccc(-c2nnc(SCC(=O)OC(C)C)n2Cc2ccco2)c1 | 13 | -1% | 4 | 0% | -23%
CCc1c(C)sc(NC(=O)c2ccco2)c1C#N | -1 | ? | -1 | . | .
O=c1c2ccccc2nc(-c2ccco2)n1Cc1ccccc1 | . | . | 3 | ? | 19%
CCOC(=O)C1=C(C)N(CC)C(=S)NC1c1ccccc1OC(F)F (stereo unspecified) | -13 | ? | 2 | ? | 2µM*
CCN(CC)C(=S)SCC(=O)Nc1nc(=O)c2ccccc2s1 | -11 | ? | 3 | 11µM* | ?
CNC(=O)Cn1nc(C)c(S(=O)(=O)N2CCOCC2)c1C | . | 0% | . | . | .
O=C(Nc1ccc(S(=O)(=O)Nc2ncccn2)cc1)c1ccccc1NS(=O)(=O)c1ccc(F)cc1 | 2 | -2% | 15 | 5% | 0%
Fc1ccc(Oc2nc(-c3ccccc3)nnc2C(F)(F)F)cc1 | 1 | -1% | -11 | -16% | 24%
Cc1ccc(C)c(C(=O)CN2C(=O)NC3(CCCCCC3)C2=O)c1 | 0 | 20% | . | . | .
CCc1sc(C(=O)Nc2cccc(C(C)=O)c2)cc1C | -13 | ? | -8 | ? | 7.9µM*
CC(C)C(=O)Nc1ccc(S(=O)(=O)N2CCC(c3nc4ccccc4[nH]3)CC2)cc1 | 0 | 5.8µM* | . | . | .
S=c1[nH]nc(-c2cccc3ccccc23)n1-c1cccnc1 | 3 | 2% | -4 | -2% | -43%
CCn1cc(C(=O)O)c(=O)c2cnc(N3CCN(C(=S)Nc4ccccc4C(F)(F)F)CC3)nc21 | -2 | 15µM* | 0 | 0% | 0%
O=S(=O)(c1ccc(Br)s1)N1CCC(Cc2ccccc2)CC1 | -16 | 5% | -2 | -11% | 13µM*
Oc1cccc(NC(=S)N=Nc2c(O)[nH]c3ccccc23)c1 | 24 | ? | 5 | -3% | 15%
COc1cccc(NC(=O)CN(C)S(=O)(=O)/C=C/c2ccccc2)c1 | -2 | -2% | . | . | .
COc1ccc(CN2CCNC(=O)C2CC(=O)NCC2CCOCC2)c(F)c1 (stereo unspecified) | -1 | 13% | . | -8% | 6%
CCOc1cc(/C=N/Nc2nc(=O)[nH]nc2C)ccc1O | -14 | -9% | -4 | -30% | 8.9µM*
SMILES | TSHR antag | ELG1 DNA repair | Coupling enz | VP16 counter | RORg inh
O=C1OCCC1Sc1nc2ccccc2c(=O)n1Cc1ccc(F)cc1 (stereo unspecified) | 2 | 11% | 1 | 8.9µM* | 4µM*
CCn1c(C)c(Br)c(=O)c(C(=O)OC)c1-c1ccc(Cl)cc1 | -1 | -4% | 6 | -17% | 15%
Cc1ccc(NC(=O)Cn2c(=O)oc3cc(S(=O)(=O)N4CCC(C)CC4)ccc32)cc1C | -27 | ? | 8 | 20µM* | 3%
Cc1ccc(C(=O)NC(=S)Nc2ccc(NC(=O)c3cccs3)cc2)cc1[N+](=O)[O-] | -7 | ? | -1 | 6.3µM* | 6.3µM*
CCCCC(=O)Nc1cccc(NC(=S)NC(=O)Cc2ccccc2)c1 | -3 | ? | 0 | -9% | ?
O=C(/C=C/c1ccccc1[N+](=O)[O-])Nc1ccccc1 | 2 | ? | 0 | 5% | -8%
O=C(NCCc1ccccc1)c1cc2ccccc2oc1=O | -118* | ? | -6 | -13% | 1%
O=C(CCCCCN1CCN(c2ccccc2-c2ccccc2)CC1)NC1CCCc2ccccc21 (stereo unspecified) | -16 | . | . | . | .
O=CN/C=C/c1cc(O)ccc1O | 18 | -11% | -18 | 16µM* | 11µM*
C[Si](C)(C)C#Cc1ccccc1NC(=S)Nc1ccccc1 | . | . | 2 | ? | 14µM*
COc1ccc(OC)c(NC(=O)c2nnn(CC(=O)Nc3ccc4c(c3)OCO4)c2N)c1 | -17 | 5% | -1 | -7% | -8%
COc1ccc2c(=O)c(-c3nc(C)cs3)coc2c1 | -9 | ? | 0 | 2.2µM* | 1.3µM*
O/N=C(\c1ccccn1)C1CC1c1ccccc1 (stereo unspecified) | 3 | -1% | 2 | -13% | 13µM*
c1ccn2cc(C34CC5CC(CC(C5)C3)C4)nc2c1 | -14 | 1% | 0 | 22µM* | 5.6µM*
Oc1c(Cl)cc(Cl)cc1C1=NNC(c2ccc(Cl)cc2)C1 (stereo unspecified) | -11 | -14% | 2 | -24% | 8.9µM*
CCOC(=O)C1CCN(S(=O)(=O)c2c(Cl)ccc3nonc23)CC1 | -90* | ? | . | 2.8µM* | 2.2µM*
O=c1cc(-c2ccc(O)c(O)c2)oc2ccccc12 | . | . | -20 | 1% | 3.2µM*
COc1ccc2oc(=O)c(-c3nc4ccccc4o3)cc2c1 | -15 | ? | 0 | 2% | 4%
CCOc1ccc2oc(C(=O)N(C)CCc3ccc(OC)c(OC)c3)c(C)c2c1 | -5 | 18µM* | . | . | .
COc1ccc(Br)cc1/C=N/NC(=O)c1cc(Br)ccc1O | -2 | -1% | 1 | -9% | -8%
CCOc1ccc(NC(=S)N(CC)Cc2ccccc2)cc1 | -4 | -25% | -1 | 0% | 14µM*
Cc1ccccc1NC(=O)c1cc(C(=O)c2cc(Cl)ccc2O)cn(-c2ccccc2C)c1=O | -3 | 21µM* | 0 | -27% | ?
CCN1CCN(c2nc3ccccc3nc2C(C#N)S(=O)(=O)c2ccc(C)cc2)CC1 (stereo unspecified) | 2 | -4% | 3 | -5% | 5%
